Test results taken from PubChem BioAssay (NCI).
About 79,000 compounds went through this panel and 15% of them were active in at least one assay; those are over-represented in the sample as a whole. A number with no mark means an inactive call. Calls of active or inactive are those of the source. Cut-off read from the data, not from the text of the source: active = growth inhibition above about 70%; inactive = the rest.

What was measured:
[1] = NCI Yeast Anticancer Drug Screen. Data for the rad50 strain (AID 155);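 note: 0% = growth of vehicle-only cultures of the same strain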; settings: S. cerevisiae rad50 strain growth inhibition, stronger effect = higher value
Procedure, shortened: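 A DNA repair-deficient yeast mutant serves as the test organism; compound-induced growth inhibition is calculated against vehicle-treated cells.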

[2] = NCI Yeast Anticancer Drug Screen. Data for the mec2-1 strain (AID 157); settings: S. cerevisiae mec2-1 strain, stronger effect = higher value
Procedure, shortened: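 Mutant yeast (mec2-1) grown with compound; growth inhibition relative to vehicle control reported.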

[3] = NCI Yeast Anticancer Drug Screen. Data for the sgs1 mgt1 strain (AID 161);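 note: 0% = growth of cultures given vehicle only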; settings: S. cerevisiae sgs1 mgt1 strain, stronger effect = higher value
Procedure, shortened: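 Compounds are added to genetically altered yeast, and growth is compared with cultures given vehicle alone to give percent inhibition.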

[4] = NCI Yeast Anticancer Drug Screen. Data for the cln2 rad14 strain (AID 165);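 note: 0% = growth equal to vehicle treated cultures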; settings: S. cerevisiae cln2 rad14 strain, stronger effect = higher value
Procedure, shortened: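 Readout is yeast growth inhibition versus vehicle-treated controls, using a strain with cln2 and rad14 alterations exposed to compound.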

[5] = NCI Yeast Anticancer Drug Screen. Data for the bub3 strain (AID 167); settings: S. cerevisiae bub3 mutant strain, stronger effect = higher value
Procedure, shortened: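 Inhibition values come from growth of compound-treated mutant yeast normalised to vehicle-treated controls.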

[6] = NCI Yeast Anticancer Drug Screen. Data for the mlh1 rad18 strain (AID 175); settings: S. cerevisiae mlh1 rad18 strain growth inhibition, stronger effect = higher value
Procedure, shortened: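 Genetically defined yeast (DNA repair-deficient) exposed to compounds; growth inhibition determined relative to vehicle.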

[7] = at 5.0 µM (retest, dose inferred, filed as 0.5)
[8] = at 50.0 µM (retest, dose inferred, filed as 5.0)

SMILES	growth inhibition [1, 7]	growth inhibition [1, 8]	growth inhibition ([1]; at 50.0 µM)	growth inhibition [2, 7]	growth inhibition [2, 8]	growth inhibition ([2]; at 50.0 µM)	growth inhibition [3, 7]	growth inhibition [3, 8]	growth inhibition ([3]; at 50.0 µM)	growth inhibition [4, 7] [%]	growth inhibition [4, 8]	growth inhibition ([4]; at 50.0 µM)	growth inhibition [5, 7]	growth inhibition [5, 8]	growth inhibition ([5]; at 50.0 µM)	growth inhibition [6, 7]	growth inhibition [6, 8]	growth inhibition ([6]; at 50.0 µM)
Cc1ccc(/C=N/Nc2ccc([N+](=O)[O-])cc2[N+](=O)[O-])cc1	-2%	-4%	19.4%	-1%	-2%	-8.75%	-3%	-3%	10.6%	-4	-9%	20.1%	-3%	-4%	-9.15%	-4%	-4%	-3.9%
COC(=O)/C(=N\NC(=O)c1ccccc1O)C(C#N)c1ccc(Cl)cc1 (stereo not given)	-4%	44%	62.1%	-1%	65%	54.8%	13%	73% (active)	68%	-7	42%	43.4%	-3%	79% (active)	71.8% (active)	0%	60%	70.6% (active)
CC(C)=NOCCOC(=O)C(c1ccccc1)c1ccccc1	-4%	3%	80.7% (active)	-5%	2%	75% (active)	-8%	-2%	92% (active)	0	18%	39.6%	7%	25%	96.6% (active)	-6%	0%	89% (active)
Fc1ccc(CN2COc3c(ccc4cccnc34)C2)cc1	-5%	32%	59.4%	-2%	17%	27.1%	2%	34%	62.4%	3	70% (active)	41.2%	-5%	50%	77% (active)	-1%	57%	9.45%
O=C(O)/C(=C\c1ccc(Cl)cc1)c1ccc(C(F)(F)F)cc1[N+](=O)[O-]	11%	76% (active)	94.1% (active)	8%	90% (active)	97.5% (active)	0%	91% (active)	96% (active)	21	84% (active)	97.6% (active)	18%	84% (active)	96.8% (active)	25%	93% (active)	98.2% (active)
COc1cccc(C=O)c1O	6%	75% (active)	74.6% (active)	-3%	21%	1.05%	1%	29%	17.5%	1	23%	-23.5%	-6%	0%	-9.35%	1%	66%	62.5%
C/C(=N\NC(=S)N1CCN(C2CCCCC2)CC1)c1ccccn1	-3%	64%	99% (active)	-14%	76% (active)	98.7% (active)	-4%	98% (active)	98.5% (active)	12	59%	97.1% (active)	-16%	51%	96.6% (active)	15%	85% (active)	95.7% (active)
CCN(CC)c1ccc(NC(C(=O)c2ccc(Cl)cc2)c2ccc(Cl)cc2)cc1 (stereo not given)	-7%	-10%	91.3% (active)	-2%	-10%	91.2% (active)	-6%	-9%	96.2% (active)	2	-11%	93.3% (active)	-1%	8%	86.3% (active)	-2%	-8%	95.6% (active)
CC(CCC(=O)O)[C@H]1CCC2[C@@H]3CC(O)[C@@H]4CC(O)CC[C@]4(C)C3CC[C@@]21C (stereo not given in full)	-5%	44%	75.4% (active)	-10%	58%	74.5% (active)	5%	64%	77.3% (active)	14	70% (active)	76.2% (active)	-6%	84% (active)	50.5%	-8%	71% (active)	67.7%
COc1cc(C(=O)CBr)c2ccc(Cl)cc2n1	73% (active)	97% (active)	84.8% (active)	90% (active)	98% (active)	69.2%	94% (active)	97% (active)	94% (active)	59	97% (active)	95.3% (active)	87% (active)	97% (active)	70.3% (active)	93% (active)	97% (active)	91.4% (active)
CCn1c(=O)cc2n(C)c3ccccc3n2c1=O	-30%	-23%	17.3%	0%	-7%	17.4%	-15%	-28%	-5.15%	-39	-24%	62.7%	-23%	-15%	0.6%	-36%	-14%	23.4%
CC(C)(O)[C@H](CCO)O[Si](c1ccccc1)(c1ccccc1)C(C)(C)C	26%	97% (active)	98.3% (active)	18%	98% (active)	92% (active)	13%	97% (active)	98.2% (active)	17	97% (active)	97.5% (active)	4%	98% (active)	98.5% (active)	23%	97% (active)	98.6% (active)
O=C(CCN1CCOCC1)c1ccc(Oc2ccc(F)cc2)cc1	65%	87% (active)	67.2%	64%	95% (active)	77% (active)	80% (active)	95% (active)	85.2% (active)	64	66%	78.1% (active)	88% (active)	98% (active)	85.4% (active)	74% (active)	90% (active)	88% (active)
COc1ccc(/C=N/Nc2cc(C)nc3cc4c(cc23)OCO4)c2ccccc12	20%	88% (active)	82.6% (active)	6%	81% (active)	85.8% (active)	22%	91% (active)	86% (active)	0	24%	57.6%	8%	37%	97.9% (active)	12%	82% (active)	94.8% (active)
CN(C)CCC(=O)c1ccco1	6%	85% (active)	86.1% (active)	13%	93% (active)	94% (active)	25%	87% (active)	93.3% (active)	10	89% (active)	93.5% (active)	-3%	39%	70.2% (active)	13%	92% (active)	95.3% (active)
CC(=O)N1CCCC2=C1CCCCCCCCCC2	-7%	4%	49.4%	-6%	-5%	27.9%	-3%	1%	70.6% (active)	3	-9%	22.9%	-12%	-21%	29.2%	-6%	-2%	13.8%
O=c1[nH][nH]c(=O)c2c1nc(SCc1ccccc1)n2Cc1ccccc1	-3%	-4%	8.05%	-3%	5%	-10.9%	-1%	2%	1.25%	-3	-4%	75.8% (active)	-6%	-4%	2.3%	-2%	7%	9.45%
Cc1ccc(S(=O)(=O)N/N=c2\c(C)c(C3=NS(=O)(=O)c4cc(S(N)(=O)=O)c(Cl)cc4N3)oc3c(Cl)cc(Cl)cc23)cc1	40%	63%	77.9% (active)	32%	55%	47%	28%	59%	56.5%	33	60%	65.9%	33%	73% (active)	60.5%	44%	69%	59.2%
C(=N\N=C\c1ccc2c(c1)OCO2)/c1ccc2c(c1)OCO2	2%	4%	3.1%	3%	2%	-4.3%	0%	6%	-3.7%	-32	-6%	75.9% (active)	3%	1%	3.9%	10%	21%	6.45%
COC1=CC2=CCC3C(CCC4(C)C(C(C)=O)CCC34)C2(C)CC1 (stereo not given)	-8%	5%	42.5%	-7%	4%	13%	-1%	40%	49%	-2	14%	0.75%	-17%	-5%	47.6%	-12%	-2%	51.1%
